# Compound activity as filed in PubChem BioAssay.
# DAX1 inh-1: DAX1 (NR0B1) inhibitors on StAR promoter, primary screen, cell-based, luminescence, SF-1 (NR5A1), full-length DAX-1. HEK293T StAR-luciferase reporter, SF-1/DAX-1 repression relief. inhibition, % at 6.8 µM. actives 1.1% (n = 370,000);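 active = inhibition above the mean over all tested compounds plus 3 SD, cut at about 3.6% in these data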;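 note: 0% = DAX-1 cells with DMSO and 100% = cells lacking DAX-1 with DMSO; higher inhibition means more luminescence from relief of DAX-1 repression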
# hgDAF12 agonist: H. glycines DAF-12 receptor agonists, primary screen, cell-based, luminescence, HEK293, GAL4 fusion, UAS-luciferase | Nuclear hormone receptor DAF-12 (Heterodera glycines), GAL4 fusion | HEK293 GAL4-hgDAF12 UAS-luciferase reporter, agonist luminescence; normalized to butyrate control | activation, % at 6.8 µM | actives 1.8% (n = 370,000) | AID 687014, 2013;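 active = activation above a cutoff set at the mean of all screened compounds plus 3 SD, cut at about 10% in these data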;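 note: 0% = DMSO wells and 100% = sodium butyrate wells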
# ssDAF12 agonist: S. stercoralis DAF-12 nuclear receptor activators, primary screen, cell-based, luminescence, HEK293, GRIP1 co-expression, lit1-tk-luc; HEK293 ssDAF-12/GRIP1 lit1-tk-luc reporter; % of 3 µM dafachronic acid response; activation, % at 6.8 µM; actives 1% (n = 370,000); AID 652126, 2013;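 active = activation above the mean over all tested compounds plus 3 SD, cut at about 0.9% in these data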;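 note: 0% = DMSO-only wells and 100% = 3 µM delta7-dafachronic acid wells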
# AHR activator: AHR activators, primary screen, cell-based, luminescence, luciferase reporter, human; Aryl hydrocarbon receptor (Homo sapiens), P35869; AHR-responsive luciferase reporter cells; activation, % at 5 µM; actives 2.5% (n = 320,000); AID 2796, 2010; in the data active = activation above about 47%;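 note: 0% = vehicle wells and 100% = reference agonist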
# hcDAF12 agonist: H. contortus DAF-12 nuclear receptor activators, primary screen, cell-based, luminescence, HEK293, lit1-tk-luc reporter; HEK293 hcDAF-12 lit1-tk-luc reporter; 0% DMSO, 100% Δ7-dafachronic acid; activation, % at 6.8 µM; actives 1.4% (n = 370,000);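 active = activation above the mean of all tested compounds plus 3 SD, cut at about 5.5% in these data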;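 note: 100% = response to 3 µM Δ7-dafachronic acid high control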
# DAX1 inh-2: DAX1 (NR0B1) inhibitors, primary screen, cell-based, HEK293, Gal4-DAX1, luciferase luminescence. inhibition, % at 6.75 µM. AID 504766, 2011. actives 0.99% (n = 340,000). HEK293 Gal4-DAX1 luciferase reporter. Nuclear receptor subfamily 0 group B member 1 (Homo sapiens), P51843;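 active = inhibition above the mean over all tested compounds plus 3 SD, cut at about 4.2% in these data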;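 note: 0% = DAX1-transfected cells with DMSO and 100% = empty-vector control cells with DMSO; inhibition shows as a rise in luminescence from relieved DAX1 repression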
# hgDAF12 conf: H. glycines DAF-12 receptor agonists, confirmation, cell-based, luminescence, HEK293, GAL4-LBD fusion | shares compounds with hgDAF12 agonist | HEK293 GAL4-hgDAF12 luciferase reporter, agonist mode; percent of butyrate response | activation, % at 6.8 µM | actives 80% (n = 3,300) | AID 743050, 2013;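 active = mean activation over triplicate wells above the hit cutoff derived from the earlier primary screen, cut at about 11% in these data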;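 note: 0% = DMSO low control and 100% = 2 mM sodium butyrate high control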
# LXR ag 2: LXR agonists, Gal4 luciferase reporter, confirmation, counter-screen for hgDAF-12 agonist project, cell-based, luminescence, HEK293, H. glycines campaign; shares compounds with hgDAF12 agonist; 24 h; activation, % at 6.8 µM; 3,300 tested, under 10 active; AID 743051, 2013;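 active = mean activation of the triplicate above a set limit carried over from the primary screen, none filed active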
# The depositor's hits bear a star; / = no result given. A selection: hits, their analogues and other compounds. The true share with any hit is near 5.7%.
SMILES,DAX1 inh-1,hgDAF12 agonist,ssDAF12 agonist,AHR activator,hcDAF12 agonist,DAX1 inh-2,hgDAF12 conf,LXR ag 2
CN1CCN(S(=O)(=O)c2ccc(N3CCN(c4ccccc4Cl)CC3)nc2)CC1,-1,0,-1,2,-1,0,/,/
CC(=O)Nc1cc(F)c2c(c1F)Cc1cc(F)ccc1-2,2,16*,0,/,3,3,12*,0
CC1SC(C)C(=O)N(CC(=O)Nc2ccc3c(c2)OCO3)C1=O (stereo not given),-2,14*,-1,7,0,1,3,0
CC(=O)Nc1ccc(-c2ccnc3c2CC(C(=O)NCCc2ccccc2)O3)cc1 (stereo not given),0,-1,-1,/,-1,/,/,/
O=C(CCSc1ccccn1)Nc1ccc(Br)cc1,2,14*,1.1*,7,2,1,11*,1
O=C(N/N=C/c1ccccc1)c1n[nH]c2c1CCCC2,3,17*,1.1*,4,2,-1,16*,1
COc1ccc(/C=N/NC(=O)c2cccc(C(=O)N/N=C/c3ccc(OC)cc3)n2)cc1,0,1,-1,5,0,1,/,/
Cc1ccc2c(c1)C(=NC1CCCCC1)c1cc3ccccc3nc1-2,4.2*,20*,2.4*,18,15*,1,18*,1
CN1CCN(NC(=O)c2ccc(Br)c(S(=O)(=O)N3CCOCC3)c2)CC1,0,2,-1,-2,-1,-1,/,/
CC(=O)NCCC(=O)Nc1nc(-c2ccc3ccccc3c2)cs1,0,1,1,/,0,1,/,/
CC(=O)Nc1cccc(-c2nc3ccc(NC(C)=O)cc3s2)c1,1,19*,1,4,4,1,12*,1
COC(=O)N/N=C/c1cc(Cl)c(OCc2ccc(F)cc2)c(OC)c1,0,-3,-1,10,-1,-1,/,/
O=C(NC1CCCC1)C(C1CC1)n1c(-c2cc3ccccc3[nH]2)nc2ccccc21 (stereo not given),3,22*,1.0*,/,6,/,14*,0
COc1ccc2nc(SCc3cccc(C)c3)nc(C)c2c1,1,15*,-1,-1,1,1,14*,0
O=C(Nc1nsc(-c2ccccc2)n1)c1ccc(F)cc1,3,16*,-1,9,3,3,10,0
Cc1ccc(C)c(NC(=O)CN(C)C(=O)c2cc(C3CC3)nn2-c2ccccc2)c1,-1,3,-1,8,-1,1,/,/
O=C(Nc1ccccc1)c1cc(C2COCCN2C(=O)CCCc2ccccc2)on1 (stereo not given),1,3,-1,/,-3,/,/,/
COc1cccc(-c2cnc(C(O)c3ccc(-c4ccccc4)cc3)[nH]2)c1 (stereo not given),0,0,-1,/,0,/,/,/
COC(=O)c1cnc(SCC(=O)c2ccccc2)n1C,2,15*,0,4,6.1*,4,14*,1
